Test results: PubChem BioAssay (Tox21)
The source made the active and inactive calls. Calls follow the shape of the dose curve; as a rule, active = well fitted curve in the direction sought with a large enough effect in the repeat runs; inconclusive = weak or mixed curves; inactive = flat fitted curve, though single readings scatter.

Assay: qHTS assay to test for compound auto fluorescence at 460 nm (blue) in HepG2 cell free culture (AID 720685)
Details: Cell-free culture medium, blue autofluorescence 405/460 nm; series mostly up to 46 µM
Description: U.S. Tox21 Program National Center for Advancing Translational Sciences [NCATS] NIH Chemical Genomics Center [NCGC] U.S. Environmental Protection Agency [EPA] National Institutes of Environmental Health Sciences [NIEHS] National Toxicology Program [NTP] U.S. Food and Drug Administration [FDA] Tox21 Assay Overview: Compound auto fluorescence often interferes with screening of the compound library against various biological targets and signaling pathways. Some of these compounds may have fluorophoric properties. Such properties may interfere with the assay outputs resulting in false positives and/or negatives. To decrease such complications and ensure the compound activities are relevant in terms of biological response, the Tox21 10K compound library was screened for auto fluorescence. From the fluorophores used as reporter signals in our screening assays, the auto fluorescence equivalencies of compounds against three fluorophores have been evaluated: Triamterene, Fluorescein and Rose Bengal sodium for blue, green and red fluorescence, respectively. The fluorescence intensities were measured using Excitation/Emission wavelengths at 405/460nm, 485/535nm and 540/590nm for blue, green and red labels, respectively. This assay includes the blue fluorescence data.
Tox21 Assay Protocol Summary: 5 uL of culture medium (MEM containing 10% FBS) per well was dispensed into black wall/clear bottom 1536-well plates using a Multidrop Combi Dispenser (ThermoFisher Scientific, Waltham, MA). After 23 nL compound or DMSO vehicle was transferred into assay plate by a pintool work station (Kalypsys, San Diego, CA), fluorescence intensities in the assay plates were measured by an Envision (PerkinElmer, Shelton, CT) plate reader using three labels for measuring blue, green and red fluorescence at […] 460, 535 and 590nm respectively.

SMILES | outcome
N=C(N)c1ccccc1 | inactive
CC(C)(C)c1ccc(O)c(O)c1 | inactive
CC(C[N+](C)(C)C)OC(N)=O (stereo not given) | inactive
O=C(O)Cc1ccc(CCNS(=O)(=O)c2ccc(Cl)cc2)cc1 | inactive
CCCCOCCOCCOCCCC | inactive
CCOC(=O)CCC(C)=O | inactive
CCC=O | inactive
Cc1ccc(=O)n(-c2ccccc2)c1 | inactive
CCCCC/C=C\CCC=O | inactive
C[N+](C)(C)CCCCCC[N+](C)(C)C | inactive
CC(=O)OC/C=C(\C)CC/C=C(\C)CCC=C(C)C | inactive
CO[Si](CCCOCC1CO1)(OC)OC (stereo not given) | inactive
CN(C)CCCN1c2ccccc2CCc2ccc(Cl)cc21 | inactive
CCCCCCOC(=O)CCCCC(=O)OCCCCCC | inactive
NS(=O)(=O)c1ccccc1Cl | inactive
CC(C)=CCCC(C)CC(=O)O (stereo not given) | inactive
CCCN1CCCC[C@H]1C(=O)Nc1c(C)cccc1C | inactive
C[C@@H]1CCN(C(=O)[C@H](CCCN=C(N)N)NS(=O)(=O)c2cccc3c2NC[C@H](C)C3)[C@@H](C(=O)O)C1 | inactive
Nc1ccc(S(=O)(=O)Nc2ccnn2-c2ccccc2)cc1 | inactive
CC(=O)N(CC(O)CO)c1c(I)c(C(=O)NCCO)c(I)c(C(=O)NCC(O)CO)c1I (stereo not given) | inactive

SMILES | outcome
CC(=O)Nc1ccc(S(N)(=O)=O)cc1 | inactive
Cc1[nH]c(=O)c(C#N)cc1-c1ccc2nccn2c1 | inactive
C[C@H](NC(CCc1ccccc1)C(=O)O)C(=O)N1CCC[C@H]1C(=O)O (stereo not given in full) | inactive
CN1CCC(=C2c3ccccc3CC(=O)c3sccc32)CC1 | inactive
CC(=O)Nc1c(I)cc(I)c(C(=O)O)c1I | inactive
CCC(=O)OC(C)c1ccccc1 (stereo not given) | inactive
Cc1nc2c([nH]1)c(=O)n(C)c(=O)n2Cc1ccco1 | inactive
O=C1CCCCCCCCCCCN1 | inactive
CCOC(=O)C(=O)OCC | inactive
O=C(O)CCCc1ccccc1 | inactive
C=CCS(=O)(=O)O | inactive
CCOC(=O)CC(C)=O | inactive
CC/C=C\CC/C=C/CO | inactive
Nc1c2c(nc3ccccc13)CCCC2O (stereo not given) | inactive
CCOC(=O)[C@H](CCc1ccccc1)N[C@@H](C)C(=O)N1[C@H](C(=O)O)C[C@@H]2CCC[C@@H]21 | inactive
Cc1ccc(Cl)cc1Cl | inactive
CCc1ccc(O)c(OC)c1 | inactive
CC(C)(O)C(=O)c1ccccc1 | inactive
C=C(C)CS(=O)(=O)O | inactive
O=C(O)COc1nn(Cc2ccccc2)c2ccccc12 | inactive
